Some test systems named below: NCI-H23 lung; NCI-H226 lung; NCI-H322M lung; HOP-62 NSCLC; NCI-H460 lung; HOP-92 NSCLC; NCI-H522 lung; A549/ATCC NSCLC; 786-0 renal; COLO 205 colon; DU-145 prostate; K-562 leukemia; MALME-3M melanoma; MDA-MB-231 breast; RXF 393 renal; SF-268 CNS; SF-295 CNS; SF-539 CNS; UACC-257 melanoma; M14 melanoma.
What all share (assay): NCI-60 one-dose screen, 48 h (100 = growth as untreated, 0 = no growth, -100 = all killed)
Holding throughout (details): 10 µM unless noted

Compounds without any hit were thinned out: in the full panel of roughly 83,000, 20% have a hit.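 Results are percent growth after 48 hours of single-concentration exposure. 100 means growth as in untreated cells, lower positive values show inhibition; negative values down to -100 show cell death.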 Values without a mark were called inactive. Calls of active or inactive are those of the source. Rule for the calls: active = growth percent below 10; inactive = the rest.

In the case of `CCOC(=O)c1n[nH]n2c1nc(=O)c1cnn(C)c12`, the growth in the assay with NCI-H23 lung was 96.5%; in the assay with NCI-H226 lung, 98.1%; in the assay with NCI-H322M lung, 99.4%; with HOP-62 NSCLC it was 103%; with NCI-H460 lung, 103%; in the assay on HOP-92 NSCLC, 103%. The growth in the assay with NCI-H522 lung was 91%; in the assay with A549/ATCC NSCLC, 86.7%; in the assay with 786-0 renal, 106%; in the assay on COLO 205 colon it was 111%; with DU-145 prostate it was 98.5%; with K-562 leukemia it was 93%. In addition, the growth with MALME-3M melanoma was 101%; in the assay with MDA-MB-231 breast it was 113%; with RXF 393 renal it was 109%; with SF-268 CNS, 96.1%; in the assay with SF-295 CNS, 108%; in the assay on SF-539 CNS, 103%. Besides, the growth was 86.4% with UACC-257 melanoma and 102% in the assay with M14 melanoma.

Turning to `C=C1C(=O)O[C@H]2[C@H]1CC/C(COC(=O)NCc1ccc(Cn3c(=O)sn(-c4ccc(OC)cc4)c3=O)cc1)=C\CC[C@@]1(C)O[C@@H]21`, the growth in the assay with NCI-H23 lung is 88.2%; with NCI-H226 lung it was 94.8%; in the assay with NCI-H322M lung, 97.7%; in the assay on HOP-62 NSCLC, 98.9%; in the assay with NCI-H460 lung it was 95.2%; in the assay on HOP-92 NSCLC it was -1.01% (active). Further, the growth is -65.4% (active) in the assay on NCI-H522 lung; 97.7% in the assay on A549/ATCC NSCLC; 50.9% in the assay with 786-0 renal; -51.2% (active) in the assay with COLO 205 colon; 27% in the assay with DU-145 prostate; -3.73% (active) in the assay on K-562 leukemia. Further, the growth in the assay with MALME-3M melanoma is -3.77% (active); with MDA-MB-231 breast, 47.7%; in the assay on RXF 393 renal, 42.3%; in the assay with SF-268 CNS, 86.5%; in the assay on SF-295 CNS, 97.7%; in the assay on SF-539 CNS it was 82.1%. Also, the growth in the assay with UACC-257 melanoma was 65.3%; with M14 melanoma, 25.7%.

`Brc1ccc(-c2cnc3nonc3n2)cc1`: the growth in the assay with NCI-H23 lung is 68%; in the assay on NCI-H226 lung, 100%; in the assay on NCI-H322M lung it was 94%; in the assay on HOP-62 NSCLC it was 105%; with NCI-H460 lung, 96.7%; with HOP-92 NSCLC, 86.9%. Also, the growth with NCI-H522 lung is 66%; in the assay on A549/ATCC NSCLC it was 91.9%; in the assay with 786-0 renal it was 84.2%; in the assay on COLO 205 colon, 71.3%; in the assay on DU-145 prostate, 87.7%; in the assay with K-562 leukemia, 38.7%. The growth in the assay on MALME-3M melanoma is 53.9%; in the assay on MDA-MB-231 breast, 69.1%; in the assay on RXF 393 renal, 74.5%; in the assay with SF-268 CNS, 87.1%; in the assay with SF-295 CNS, 91.4%; in the assay with SF-539 CNS, 94.8%. In addition, the growth in the assay with UACC-257 melanoma is 66.9%; with M14 melanoma it was 80.1%.

Regarding `COC(=O)Cc1nc(C#N)c(N(C)C)o1`, the growth with NCI-H23 lung is 95.4%; in the assay on NCI-H226 lung it was 96.3%; in the assay with NCI-H322M lung it was 97.2%; with HOP-62 NSCLC, 96.7%; in the assay with NCI-H460 lung it was 101%; in the assay on HOP-92 NSCLC, 95.9%. In addition, the growth was 90.3% in the assay with NCI-H522 lung; 95.8% with A549/ATCC NSCLC; 97.6% in the assay with 786-0 renal; 104% in the assay on COLO 205 colon; 112% in the assay with DU-145 prostate; 91.1% with K-562 leukemia. The growth was 105% in the assay with MALME-3M melanoma; 100% in the assay on MDA-MB-231 breast; 106% in the assay on RXF 393 renal; 94.8% with SF-268 CNS; 100% in the assay on SF-295 CNS; 99% in the assay on SF-539 CNS. Also, the growth is 95.7% in the assay on UACC-257 melanoma and 103% with M14 melanoma.

Regarding `CCCCC(=O)Nc1ncc(Cc2ccccc2Cl)s1`, the growth was 69.4% in the assay with NCI-H23 lung; 63.4% with NCI-H226 lung; 86.8% in the assay with NCI-H322M lung; 42.7% in the assay with HOP-62 NSCLC; 51% in the assay with NCI-H460 lung; 51.3% with HOP-92 NSCLC. The growth was 19.9% in the assay on NCI-H522 lung; 40.9% with A549/ATCC NSCLC; 50% in the assay on 786-0 renal; 37% with COLO 205 colon; 67.2% with DU-145 prostate; 24.8% in the assay on K-562 leukemia. The growth in the assay with MALME-3M melanoma is 52.1%; in the assay on MDA-MB-231 breast, 53.3%; with RXF 393 renal, 31.3%; with SF-268 CNS, 69.6%; in the assay on SF-295 CNS, 45.7%; in the assay on SF-539 CNS it was 39.2%. For the same compound, the results for the growth in the assay with UACC-257 melanoma and in the assay with M14 melanoma were 55.3% and 21.8%, respectively.

Regarding `COc1ccc(/C(C)=C(\c2ccc(OCCN3CCCCCC3)cc2)c2ccc(OC(=O)c3ccccc3)cc2)cc1`, the growth in the assay on NCI-H23 lung is 52.2%; in the assay with NCI-H226 lung, 75.3%; in the assay on NCI-H322M lung, 80.5%; in the assay on HOP-62 NSCLC it was 75.7%; in the assay with NCI-H460 lung, 10.2%; with HOP-92 NSCLC it was 54.4%. Further, the growth in the assay on NCI-H522 lung was 68.3%; with A549/ATCC NSCLC it was 41.1%; with 786-0 renal, 27.5%; in the assay on COLO 205 colon, 12.4%; with DU-145 prostate, 71.8%; in the assay on K-562 leukemia, 1.82% (active). Also, the growth in the assay on MALME-3M melanoma is 22.7%; in the assay with MDA-MB-231 breast it was 52.6%; in the assay on RXF 393 renal it was 16.4%; with SF-268 CNS, 44.4%; in the assay with SF-295 CNS, 20.6%; in the assay with SF-539 CNS, 45.2%. Moreover, the growth is -15.5% (active) in the assay with UACC-257 melanoma and -39% (active) in the assay on M14 melanoma.

In the case of `O=C(O)CCCc1cnc2c3sccc3nc(SCc3c(Cl)cccc3Cl)n12`, the growth in the assay with NCI-H23 lung was 62.2%; in the assay on NCI-H226 lung, 83.1%; in the assay on NCI-H322M lung, 55.3%; in the assay with HOP-62 NSCLC it was 33.9%; in the assay with NCI-H460 lung it was 22.2%; in the assay on HOP-92 NSCLC it was 58.7%. In addition, the growth is -12.5% (active) with NCI-H522 lung; 59.5% with A549/ATCC NSCLC; 38.5% in the assay on 786-0 renal; 28.3% with COLO 205 colon; 59.3% in the assay on DU-145 prostate; 20.7% in the assay with K-562 leukemia. For the same compound, the growth in the assay on MALME-3M melanoma is 59.2%; in the assay with MDA-MB-231 breast, 69.6%; with RXF 393 renal, 54.6%; in the assay on SF-268 CNS, 50.3%; in the assay with SF-295 CNS, 27.2%; with SF-539 CNS, 41%. Besides, the results for the growth in the assay on UACC-257 melanoma and in the assay with M14 melanoma were 53% and 33%, respectively.

Consider `COc1ccc(NC(=O)c2ccc(C(=O)Nc3ccc(OC)cc3OC)cc2)c(OC)c1`, for which the growth was 75.3% with NCI-H23 lung; 71.5% in the assay with NCI-H226 lung; 91.3% in the assay on NCI-H322M lung; 33.6% in the assay on HOP-62 NSCLC; 95.9% in the assay with NCI-H460 lung; -19.3% (active) with HOP-92 NSCLC. Moreover, the growth with NCI-H522 lung is 76.4%; with A549/ATCC NSCLC it was 85%; with 786-0 renal, 51.2%; in the assay on COLO 205 colon it was 115%; in the assay on DU-145 prostate, 94.6%; in the assay on K-562 leukemia, 110%. The growth in the assay with MALME-3M melanoma was 84.5%; in the assay on MDA-MB-231 breast it was 53.1%; in the assay on RXF 393 renal, 40.5%; in the assay with SF-268 CNS, 29.7%; in the assay on SF-295 CNS, 57.3%; in the assay on SF-539 CNS, 35.8%. The growth was 90.6% with UACC-257 melanoma and 79.8% with M14 melanoma.

The values above are taken from PubChem BioAssay (NCI).
